Assay outcomes as filed in PubChem.
ssDAF12 agonist – activates DAF-12 receptor from parasite S. stercoralis | HEK293 ssDAF-12/GRIP1 lit1-tk-luc reporter, luminescence; % of 3 µM dafachronic acid response | activation, % at 6.8 µM | 1% of 370,000 active | AID 652126;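 active = activation above the mean over all tested compounds plus 3 SD, cut at about 0.9% in these data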;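 also: 0% = DMSO-only wells and 100% = 3 µM delta7-dafachronic acid wells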
DAX1 inh-1 – NR0B1 (DAX1) inhibition; inhibition, % at 6.75 µM; AID 504766; P51843; HEK293 Gal4-DAX1 luciferase reporter, luminescence; 0.99% of 340,000 active;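 active = inhibition above the mean over all tested compounds plus 3 SD, cut at about 4.2% in these data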;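 also: 0% = DAX1-transfected cells with DMSO and 100% = empty-vector control cells with DMSO; inhibition shows as a rise in luminescence from relieved DAX1 repression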
Target sequence (P51843 207-470 limits assumed): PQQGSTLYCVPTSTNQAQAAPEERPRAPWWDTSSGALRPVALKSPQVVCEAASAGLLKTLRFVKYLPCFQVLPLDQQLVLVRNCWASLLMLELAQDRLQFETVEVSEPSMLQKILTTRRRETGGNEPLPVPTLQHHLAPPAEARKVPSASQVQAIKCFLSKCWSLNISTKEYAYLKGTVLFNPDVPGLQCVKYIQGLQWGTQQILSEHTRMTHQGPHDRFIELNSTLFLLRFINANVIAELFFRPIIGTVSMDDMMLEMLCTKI
SMARCA2 act – increases SMARCA2 function in MMTV reporter cells; MG213 cells, MMTV-luciferase reporter, dexamethasone, overnight; 1% of 370,000 active; AID 652017; activation, % at 9.1 µM; in the data active = activation above about 7.8%;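 also: 0% = vehicle wells and 100% = reference activator wells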
hgDAF-12 ag – hgDAF-12 agonism, primary luciferase screen. activation, % at 6.8 µM. 1.8% of 370,000 active. HEK293 GAL4-hgDAF12 UAS-luciferase reporter, agonist luminescence; normalized to butyrate control;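 active = activation above a cutoff set at the mean of all screened compounds plus 3 SD, cut at about 10% in these data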;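 also: 0% = DMSO wells and 100% = sodium butyrate wells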
DAX1 inh-2 – blocks DAX1 repression of SF-1 activated StAR promoter. HEK293T StAR-luciferase reporter, SF-1/DAX-1 repression relief. inhibition, % at 6.8 µM. 1.1% of 370,000 active;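 active = inhibition above the mean over all tested compounds plus 3 SD, cut at about 3.6% in these data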;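 also: 0% = DAX-1 cells with DMSO and 100% = cells lacking DAX-1 with DMSO; higher inhibition means more luminescence from relief of DAX-1 repression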
hcDAF-12 act – H. contortus DAF-12 activation, primary screen; activation, % at 6.8 µM; 1.4% of 370,000 active; HEK293 hcDAF-12 lit1-tk-luc reporter, luminescence; 0% DMSO, 100% Δ7-dafachronic acid;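 active = activation above the mean of all tested compounds plus 3 SD, cut at about 5.5% in these data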;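 also: 100% = response to 3 µM Δ7-dafachronic acid high control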
Numbers without * were called inactive; . = not tested or not shown; ! = not confirmed by another sample. Sampled rows, rich in hits. Any-hit rate of the full collection: about 4.8%.

SMILES	ssDAF12 agonist	DAX1 inh-1	SMARCA2 act	hgDAF-12 ag	DAX1 inh-2	hcDAF-12 act
Cc1ccc(-n2c(SCC(=O)Nc3ccc(OCc4ccccc4)cc3)nnc2-c2cnccn2)cc1	-1	.	-7	3	-3	-3
O=C(NCc1cccs1)c1ccc2ccccc2n1	-1	0	-3	2	0	3
COCCOc1ccc(C(F)(F)F)cc1NC(=O)CN1C(=O)NC(C)(c2ccc3c(c2)OCO3)C1=O (stereo not given)	-1	7.6*	-3	-4	-1	-2
O=c1[nH]nc(Cc2ccc3ccccc3n2)c2ccccc12	1.0*	1	4	4	1	6.5*
CC(=O)c1cc(-c2ccc(-c3ccccc3)c(F)c2)c(=O)n2c1CCC2	-1	.	0	-1	-1	-3
COc1ccc(N2C(=O)c3[nH]nc(-c4ccccc4)c3C2c2ccc(Br)cc2)cc1 (stereo not given)	-1	.	-4	-2	0	0
Cc1ccc(CNc2ccc3c(c2)ncn3C(C)(C)C)cc1	1	6.6*	2	9	4.1*	5
COc1cc(/C=C2\C(=O)N(C)C(=S)N2C)ccc1O	-1	0	4	1	0	-2
O=C(Nc1ccccc1C(F)(F)F)OC1CCC12CCC(c1ccccc1)CC2 (stereo not given)	-2	.	-3	-1	0	0
Clc1cccc(Cc2c(-c3ccccc3)nc3ccc(Br)cn23)c1	0	.	3	8	1	5
COc1cccc(-c2cccc(NC(=O)C3CCN(C4CCOCC4)CC3)c2)c1	1.5*	2	-1	-1	1	0
O=S1(=O)N[C@@H](Cc2ccccc2)COc2cc(NC3CC3)ccc21	-1	.	2	-1	-1	-1
OCCCn1c(C2CCCN2c2nc(-c3ccc(Cl)cc3)cs2)nc2cc(Cl)c(N3CCCCC3)cc21 (stereo not given)	-1	5.3*	-2	3	0	-1
O=C(Cc1ccccc1[N+](=O)[O-])NCc1ccncc1	1.1*	1	-1	0	0	5
O=C(Nc1ccccc1C(=O)NCC1CC1)c1cccs1	0	.	-4	-3	-1	-2
COCCNC(=O)CN(Cc1ccc(F)cc1)C(=O)CCC(=O)Nc1nccs1	-1	4.2*	-4	-4	0	0
Cc1ccc(Cn2cc(COC(=O)NCCc3c[nH]c4ccccc34)nn2)cc1	-1	.	-2	-6	0	0
CCCCN1CCN(C(=O)c2cn(C(C)c3ccccc3)nn2)CC1 (stereo not given)	-1	.	-4	1	0	0
CCOc1ccc(-c2cn3ccccc3n2)cc1[N+](=O)[O-]	0	2	4	11*	1	1
CCN(CC)CCCn1c2c(c(SCC(=O)Nc3cccc4ccccc34)nc1=O)CCC2	0	-1	3	-1	3.8*	3
Cc1nc(N2CCOCC2)nc(N2CCCCC2C)c1[N+](=O)[O-] (stereo not given)	-1	5.5*	0	-2	0	0
CN(C)CCCN(C(=O)c1ccc(S(=O)(=O)N(C)C)cc1)c1nc2cc3c(cc2s1)OCO3	1.5*	2	1	-2	-1	1
CC(=O)ONC(=Nc1ccccc1)c1nonc1N	-1	5.2*	-7	2	0	-1
Cc1ccc(-c2nc3cc(C)c(Br)c(C)n3c2CC(C)(C)C)cc1	1.5*	.	5	6	0	6.5*
CC(=O)C1=C(C)N(Cc2ccc(F)cc2)C(=S)NC1c1ccc(Cl)cc1 (stereo not given)	-1	.	-1	-4	0	2
SMILES	ssDAF12 agonist	DAX1 inh-1	SMARCA2 act	hgDAF-12 ag	DAX1 inh-2	hcDAF-12 act
CCc1ccc2nc(NC(=O)c3ccc(N4C(=O)CCC4=O)cc3)sc2c1	0	4.4*	-3	0	0	0
CCCCC(C(=O)O)C(C)CC(=O)Nc1nncs1 (stereo not given)	-1	4.7*	4	5	0	1
CCOC(=O)[C@]12CCCC3=C1N(CCC3)C(=O)[C@@H](CC(=O)N1CCOCC1)C2	-1	.	0	-2	-1	2
COc1cccc(C2c3[nH]c4ccccc4c3CCN2Cc2cnc(C)s2)c1OC (stereo not given)	1.1*	0	-1	0	0	3
O=C(NNC(=O)C1CC=CCC1)c1cccc(Br)c1 (stereo not given)	-2	4.6*	-2	2	0	1
CCCCNC(=O)N(O)C1N(/N=C/c2cccnc2)C(=S)SC1(C)C (stereo not given)	-1	-1	-5	-1	0	-2
CCCCN1CN2Cc3ccccc3C2CS1(=O)=O (stereo not given)	-1	.	3	2	0	4
CCc1nnn2c1Cn1c3ccccc3c(=O)n1[C@@H](C)C2	-1	.	-1	-4	0	0
Cc1[nH]c2ccccc2c1C(=O)COC(=O)c1ccc([N+](=O)[O-])s1	1.0*	-1	-1	1	0	4
Nc1ccc(-c2nc3ccc(N)cc3o2)cc1	-2	4	4	12*	2	-1
O=C(Nc1ccccc1)Nc1ccc(Br)cc1F	-1	-2	-5	7	0	-1
Cc1cc(=O)[nH]c(N/N=C/c2ccc(F)cc2)n1	1.3*	1	-1	0	0	-1
COc1ccc(/C=C(\C#N)C(=O)Nc2ccccn2)cc1	-1	-1	0	0	0	0
COC(=O)c1ccc(C(=O)NC(=S)Nc2nc3c(s2)CCCC3)cc1	0	-2	5	5	0	6.2*
CC(=O)c1cc(-c2ccccc2)n(CC(=O)NCc2ccc(Cl)cc2)c1C	-2	.	-4	-6	-1	-3
COc1ccccc1C(=O)COC(=O)CSC(C)C(=O)Nc1cc(C)on1 (stereo not given)	-1	-1	-2	1	-1	0
CC(C)CCN(C)C1CCN(C(=O)Nc2ccc(Cl)cc2)CC1	0	.	0	0	0	-2
COc1cccc(C2CC(c3ccccc3OC)n3ncnc3N2)c1 (stereo not given)	-1	5.5*	1	0	0	0
Cc1cccc(NC(=S)N=Nc2c(O)[nH]c3ccccc23)c1	-1	-1	6	0	-2	1
COC(=O)c1ccc(NC(=O)CSc2ccccn2)cc1	-2	-2	6	1	1	1
Cc1cn(-c2cc(NC(=O)c3ccc(C)c(Nc4nccc(-c5cccnc5)n4)c3)cc(C(F)(F)F)c2)cn1	-1	.	-4	1	-1	-3
